In PubChem BioAssay AID1159580 (chemical genetic matrix, 2015):
About 2,000 (36%) of roughly 5,500 compounds were called active. Inconclusive results (about 18%) are left out. Rule as the data show it: active = normalized growth mostly below about 0.91 (no sharp cut-off); inconclusive = no clear call, values can overlap the other calls; inactive = mostly above about 0.92. The list shows a part of the results.

Experiment: chemical genetic growth profiling, strain panel (AID 1159580);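 also: tested at 20 µM; growth read once vehicle control cultures reached saturation at 30 °C; 1 = growth at the plate median or of vehicle wells; lower values mean less growth of the strain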
Details: growth OD

Measured: normalized growth

CCCCC[C@H](CC(=O)NO)C(=O)N[C@H](C(=O)N1CCC[C@H]1CO)C(C)C
inactive: S. cerevisiae deletion strains, locus YJR043C, strain POL32, active compounds read low 0.978 | S. cerevisiae deletion strains, locus YJR066W, strain TOR1, active compounds read low 0.934 | S. cerevisiae deletion strains, locus YJR075W, strain HOC1, active compounds read low 1.04 | S. cerevisiae deletion strains, locus YKL009W, strain mrt4, active compounds read low 1.03 | S. cerevisiae deletion strains, locus YKL068W, active compounds read low 1.01 | S. cerevisiae deletion strains, locus YKL085W, strain MDH1 (second series), active compounds read low 1.02 | S. cerevisiae deletion strains, locus YKL085W, strain MDH1, active compounds read low 1.02 | S. cerevisiae deletion strains, locus YKL160W, strain elf1, active compounds read low 1.01 | S. cerevisiae deletion strains, locus YKL190W, strain CNB1, active compounds read low 1.01 | S. cerevisiae deletion strains, locus YKR001C, strain vps1, active compounds read low 1.02 | S. cerevisiae deletion strains, locus YKR026C, strain gcn3, active compounds read low 1.01 | S. cerevisiae deletion strains, locus YKR091W, strain srl3, active compounds read low 1.02 | S. cerevisiae deletion strains, locus YLL001W, strain dnm1, active compounds read low 1.01 | S. cerevisiae deletion strains, locus YLL026W, active compounds read low 1.02 | S. cerevisiae deletion strains, locus YLL041C, strain sdh2, active compounds read low 1.01 | S. cerevisiae deletion strains, locus YLR027C, strain aat2, active compounds read low 1.01 | S. cerevisiae deletion strains, locus YLR039C, strain RIC1, active compounds read low 0.947 | S. cerevisiae deletion strains, locus YLR058C, strain SHM2, active compounds read low 1.01 | S. cerevisiae deletion strains, locus YLR102C, strain apc9, active compounds read low 1.02 | S. cerevisiae deletion strains, locus YLR113W, strain HOG1, active compounds read low 0.972 | S. cerevisiae deletion strains, locus YLR221C, strain rsa3, active compounds read low 1.01 | S. cerevisiae deletion strains, locus YLR258W, strain gsy2, active compounds read low 1.02 | S. cerevisiae deletion strains, locus YLR262C, strain YPT6 (second series), active compounds read low 1.02 | S. cerevisiae deletion strains, locus YLR262C, strain YPT6, active compounds read low 0.938 | S. cerevisiae deletion strains, locus YLR268W, strain sec22, active compounds read low 1.03 | S. cerevisiae deletion strains, locus YLR320W, strain mms22, active compounds read low 1.04 | S. cerevisiae deletion strains, locus YLR330W, strain CHS5, active compounds read low 1.02 | S. cerevisiae deletion strains, locus YLR342W, strain FKS1 (second series), active compounds read low 0.961 | S. cerevisiae deletion strains, locus YLR342W, strain FKS1, active compounds read low 1.02 | S. cerevisiae deletion strains, locus YLR357W, strain rsc2, active compounds read low 1.05 | S. cerevisiae deletion strains, locus YLR370C, strain arc18, active compounds read low 1.01 | S. cerevisiae deletion strains, locus YLR371W, strain rom2, active compounds read low 1.04 | S. cerevisiae deletion strains, locus YLR384C, strain iki3, active compounds read low 1.02 | S. cerevisiae deletion strains, locus YLR418C, strain cdc73, active compounds read low 1.02 | S. cerevisiae deletion strains, locus YML016C, strain PPZ1, active compounds read low 1.02 | S. cerevisiae deletion strains, locus YML032C, strain rad52, active compounds read low 1.01 | S. cerevisiae deletion strains, locus YML120C, strain ndi1, active compounds read low 1.02 | S. cerevisiae deletion strains, locus YML124C, strain tub3, active compounds read low 1 | S. cerevisiae deletion strains, locus YMR058W, strain fet3, active compounds read low 1.01 | S. cerevisiae deletion strains, locus YMR078C, strain ctf18, active compounds read low 1.02 | S. cerevisiae deletion strains, locus YMR125W, strain sto1, active compounds read low 1.03 | S. cerevisiae deletion strains, locus YMR129W, active compounds read low 1.01 | S. cerevisiae deletion strains, locus YMR205C, strain PFK2, active compounds read low 1.04 | S. cerevisiae deletion strains, locus YMR223W, strain ubp8, active compounds read low 1.02 | S. cerevisiae deletion strains, locus YMR231W, strain pep5, active compounds read low 1.01 | S. cerevisiae deletion strains, locus YMR263W, strain SAP30, active compounds read low 1.03 | S. cerevisiae deletion strains, locus YMR307W, strain GAS1, active compounds read low 1.03 | S. cerevisiae deletion strains, locus YNL067W, strain RPL9B, active compounds read low 1.04 | S. cerevisiae deletion strains, locus YNL071W, strain lat1, active compounds read low 1 | S. cerevisiae deletion strains, locus YNL153C, strain GIM3, active compounds read low 1.04 | S. cerevisiae deletion strains, locus YNL183C, strain NPR1, active compounds read low 0.942 | S. cerevisiae deletion strains, locus YNL209W, strain ssb2, active compounds read low 1.01 | S. cerevisiae deletion strains, locus YNL233W, strain BNI4, active compounds read low 1.03 | S. cerevisiae deletion strains, locus YNL248C, strain rpa49, active compounds read low 1 | S. cerevisiae deletion strains, locus YNL250W, strain rad50, active compounds read low 1.02 | S. cerevisiae deletion strains, locus YNL271C, strain bni1, active compounds read low 1.02 | S. cerevisiae deletion strains, locus YNL298W, strain CLA4, active compounds read low 1.01 | S. cerevisiae deletion strains, locus YNL307C, strain MCK1, active compounds read low 1.02 | S. cerevisiae deletion strains, locus YNL322C, strain KRE1 (second series), active compounds read low 1.03 | S. cerevisiae deletion strains, locus YNR049C, strain mso1, active compounds read low 1.02 | S. cerevisiae deletion strains, locus YNR052C, strain pop2, active compounds read low 1.02 | S. cerevisiae deletion strains, locus YOL012C, strain htz1 1.13 | S. cerevisiae deletion strains, locus YOL147C, strain pex11, active compounds read low 1.02 | S. cerevisiae deletion strains, locus YOR001W, strain rrp6, active compounds read low 1 | S. cerevisiae deletion strains, locus YOR061W, strain CKA2, active compounds read low 1 | S. cerevisiae deletion strains, locus YOR069W, strain VPS5, active compounds read low 1.01 | S. cerevisiae deletion strains, locus YOR070C, strain gyp1, active compounds read low 1 | S. cerevisiae deletion strains, locus YOR080W, strain dia2, active compounds read low 1.03 | S. cerevisiae deletion strains, locus YOR083W, strain WHI5, active compounds read low 1.02 | S. cerevisiae deletion strains, locus YOR106W, strain vam3, active compounds read low 1.01 | S. cerevisiae deletion strains, locus YOR136W, strain idh2, active compounds read low 1.03 | S. cerevisiae deletion strains, locus YOR144C, strain elg1, active compounds read low 1.02 | S. cerevisiae deletion strains, locus YOR184W, strain ser1, active compounds read low 1.01 | S. cerevisiae deletion strains, locus YOR231W, strain MKK1, active compounds read low 0.989 | S. cerevisiae deletion strains, locus YOR265W, strain rbl2, active compounds read low 1.01 | S. cerevisiae deletion strains, locus YOR270C, strain vph1, active compounds read low 1.01 | S. cerevisiae deletion strains, locus YOR290C, strain snf2, active compounds read low 1.02 | S. cerevisiae deletion strains, locus YOR316C, strain cot1, active compounds read low 1.01 | S. cerevisiae deletion strains, locus YPL051W, strain arl3, active compounds read low 1.02 | S. cerevisiae deletion strains, locus YPL078C, strain atp4, active compounds read low 1.02 | S. cerevisiae deletion strains, locus YPL106C, strain sse1, active compounds read low 1.03 | S. cerevisiae deletion strains, locus YPL240C, strain hsp82, active compounds read low 1.01 | S. cerevisiae deletion strains, locus YPL256C, strain CLN2, active compounds read low 0.941 | S. cerevisiae deletion strains, locus YPR119W, strain clb2, active compounds read low 1.01 | S. cerevisiae deletion strains, locus YPR141C, strain kar3, active compounds read low 1.02 | S. cerevisiae deletion strains, locus YPR163C, strain tif3, active compounds read low 1.02 | S. cerevisiae deletion strains, locus YPR167C, strain met16, active compounds read low 1.03 | S. cerevisiae deletion strains, strain wtn01, active compounds read low 1.01 | S. cerevisiae strains, strain wild type, active compounds read low 1.01
